Inconclusive results are not listed. Calls of active or inactive are those of the source. The call rests on the fitted dose curve; in most records, active means well fitted curve in the direction sought with a large enough effect; inconclusive means small, poorly fitted or top-dose-only effect, or another doubt; inactive means no such curve, though single readings can be large; an effect the other way counts as inactive or inconclusive.
Tests used:
[1] = P-glycoprotein substrates identified in KB-3-1 adenocarcinoma cell line, qHTS therapeutic library screen (AID 1346986); further: nearly all actives have a fitted effect of over 60% in size
How it was run: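 Resistance attributable to P-gp was assessed by comparing AC50 in KB-8-5-11 with parental KB-3-1 and by tariquidar reversal. Cells were exposed 72 h and viability read by CellTiter-Glo.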

[2] = Primary qHTS for inhibitors of nuclear receptor binding SET domain protein 2 (NSD2) in an isogenic RCH-ACV NSD2 p.E1099K mutant (9B) (AID 1645876); further: nearly all actives have a fitted effect of over 70% in size
[3] = Primary qHTS for inhibitors of nuclear receptor binding SET domain protein 2 (NSD2) in an RCH-ACV wild type WT cells (2C) (AID 1645877); further: nearly all actives have a fitted effect of over 70% in size
[4] = P-glycoprotein substrates identified in KB-8-5-11 adenocarcinoma cell line, qHTS therapeutic library screen (AID 1346987); further: series mostly up to about 44 µM; nearly all actives have a fitted effect of over 65% in size
How it was run: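 KB-8-5-11, a colchicine-selected P-gp-overexpressing KB-3-1 subline, was grown without colchicine for the assay. Cells were seeded at 500 cells/well, dosed in concentration-response and incubated 72 h at 37 degree C, 5% CO2. Viability was read by CellTiter-Glo luminescence.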

[5] = molecular target: Glutathione peroxidase 1 (Homo sapiens) (UniProt P07203); experiment: Primary qHTS Assay for Inhibitors of Recombinant Selenoprotein Glutathione Peroxidase 1 (GPX1) (AID 1845191); further: nearly all actives have a fitted effect of over 65% in size
How it was run: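 Recombinant GPX1 (10 nM final) was preincubated with compound for 30 min at room temperature, then reacted with 1 mM GSH, 0.5 mM CHP, 0.5 mM NADPH and 100 nM glutathione reductase; NADPH fluorescence (340/450 nm) was read at 0 and 15 min.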

Measured: Potency

Chain of Glutathione peroxidase 1 (Homo sapiens) (P07203 whole entry, looked up): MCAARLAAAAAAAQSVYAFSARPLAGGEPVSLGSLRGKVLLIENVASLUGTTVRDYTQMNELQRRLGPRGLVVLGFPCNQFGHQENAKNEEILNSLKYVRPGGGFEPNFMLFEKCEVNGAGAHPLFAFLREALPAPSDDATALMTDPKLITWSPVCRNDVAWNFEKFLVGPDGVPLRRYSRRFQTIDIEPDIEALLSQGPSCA

Cc1cn(C2OC(CO)C(O)C2F)c(=O)[nH]c1=O (stereo not drawn)
inactive: [1] | [2] | [3]

O=C1O[C@H](C(O)CO)C(=O)C1=O (stereo partly drawn)
inactive: [1] | [4] | [2] | [3] | [5]

Reference: PubChem BioAssay (NCATS)
